Results on eleven sequences are retold here after article PMC11006913.

Holding throughout (assay): PBM; 200 nM protein, PBS
Holding throughout (settings): dsDNA, one strand shown

For assay [1], the target named is HOXC9 (Homo sapiens, UniProt P31274 178-260, K195R).
The target in assay [2] is HOXC9 (Homo sapiens, UniProt P31274 178-260).
Assay [3] addresses HOXC9 (Homo sapiens, UniProt P31274 178-260, R193K).
For assay [4], the target named is MSX2 (Homo sapiens, UniProt P35548 130-214, R199I).
Chain of MSX2 (Homo sapiens, UniProt P35548 130-214, R199I) (P35548 130-214 R199I): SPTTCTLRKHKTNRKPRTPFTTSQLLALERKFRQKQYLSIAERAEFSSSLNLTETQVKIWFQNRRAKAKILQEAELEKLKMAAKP
In assay [5] the target is MSX2 (Homo sapiens, UniProt P35548 130-214).
Chain of MSX2 (Homo sapiens, UniProt P35548 130-214) (P35548 130-214): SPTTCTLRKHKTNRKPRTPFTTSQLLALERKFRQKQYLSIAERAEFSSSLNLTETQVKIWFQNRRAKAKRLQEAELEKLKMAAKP
For assay [6], the target named is HOXC9 (Homo sapiens, UniProt P31274 178-260, R222W).
Chain of HOXC9 (Homo sapiens, UniProt P31274 178-260, R222W) (P31274 178-260 R222W): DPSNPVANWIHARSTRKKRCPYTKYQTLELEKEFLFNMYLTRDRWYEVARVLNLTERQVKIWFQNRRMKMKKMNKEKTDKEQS
Assay [7] has as its target MSX2 (Homo sapiens, UniProt P35548 130-214, F161Y).
The target of assay [8] is HOXD13 (Homo sapiens, UniProt P35453 263-343, T313R).
Chain of HOXD13 (Homo sapiens, UniProt P35453 263-343, T313R) (P35453 263-343 T313R): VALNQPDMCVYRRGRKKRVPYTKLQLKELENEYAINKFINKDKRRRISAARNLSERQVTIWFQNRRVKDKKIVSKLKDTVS
The target of assay [9] is HOXD13 (Homo sapiens, UniProt P35453 263-343).
Chain of HOXD13 (Homo sapiens, UniProt P35453 263-343) (P35453 263-343): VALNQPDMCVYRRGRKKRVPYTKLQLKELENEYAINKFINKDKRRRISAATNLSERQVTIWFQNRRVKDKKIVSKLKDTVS
The target in assay [10] is HOXD13 (Homo sapiens, UniProt P35453 263-343, T313A).
Chain of HOXD13 (Homo sapiens, UniProt P35453 263-343, T313A) (P35453 263-343 T313A): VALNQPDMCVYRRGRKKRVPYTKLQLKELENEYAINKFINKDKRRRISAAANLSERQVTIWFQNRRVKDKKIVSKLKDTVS
In assay [11] the target is CRX (Homo sapiens, UniProt O43186 26-111, E42D).
Chain of CRX (Homo sapiens, UniProt O43186 26-111, E42D) (O43186 26-111 E42D): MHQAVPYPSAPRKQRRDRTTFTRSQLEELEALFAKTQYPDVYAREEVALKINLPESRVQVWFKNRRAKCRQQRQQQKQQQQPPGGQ
Assay [12] concerns the target PITX2 (Homo sapiens, UniProt Q99697 72-157).
In assay [13] the target is CRX (Homo sapiens, UniProt O43186 26-111, R41L).
Chain of CRX (Homo sapiens, UniProt O43186 26-111, R41L) (O43186 26-111 R41L): as the sequence (O43186 26-111 E42D) above, with R16L, D17E counted along it
The target in assay [14] is T1, NKX2-6 (Homo sapiens, UniProt A6NCS4 118-204, R150C).
T1 sequence: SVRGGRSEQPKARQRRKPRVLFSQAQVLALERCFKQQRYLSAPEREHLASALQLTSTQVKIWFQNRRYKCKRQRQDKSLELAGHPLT

Assay [15] concerns the target ALX1 (Homo sapiens, UniProt Q15699 118-204, L144V).
In assay [16] the target is ALX1 (Homo sapiens, UniProt Q15699 118-204, L144R).
Chain of ALX1 (Homo sapiens, UniProt Q15699 118-204, L144R) (Q15699 118-204 L144R): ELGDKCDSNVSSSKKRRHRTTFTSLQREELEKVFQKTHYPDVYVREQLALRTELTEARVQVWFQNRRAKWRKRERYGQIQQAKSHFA
The target of assay [17] is ALX1 (Homo sapiens, UniProt Q15699 118-204).
Chain of ALX1 (Homo sapiens, UniProt Q15699 118-204) (Q15699 118-204): as the sequence (Q15699 118-204 L144R) above, with R27L counted along it

Chain of HOXC9 (Homo sapiens, UniProt P31274 178-260) (P31274 178-260): as the sequence (P31274 178-260 R222W) above, with W45R counted along it
Chain of HOXC9 (Homo sapiens, UniProt P31274 178-260, K195R) (P31274 178-260 K195R): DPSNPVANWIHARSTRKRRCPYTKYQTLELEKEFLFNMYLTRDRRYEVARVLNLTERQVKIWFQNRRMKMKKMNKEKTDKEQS
Chain of HOXC9 (Homo sapiens, UniProt P31274 178-260, R193K) (P31274 178-260 R193K): as the sequence (P31274 178-260 R222W) above, with R16K, W45R counted along it
Chain of MSX2 (Homo sapiens, UniProt P35548 130-214, F161Y) (P35548 130-214 F161Y): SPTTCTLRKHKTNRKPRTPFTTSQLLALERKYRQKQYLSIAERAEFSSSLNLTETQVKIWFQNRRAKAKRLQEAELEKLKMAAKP
Chain of ALX1 (Homo sapiens, UniProt Q15699 118-204, L144V) (Q15699 118-204 L144V): as the sequence (Q15699 118-204 L144R) above, with R27V counted along it

In the case of ATTTAACA, the binding signal in [1] is 11.6 upbm affinity estimate (log intensity, higher = more binding, comparable within an allelic series); in assay [2], 11.6 upbm affinity estimate (log intensity, higher = more binding, comparable within an allelic series); in [3], 11.6 upbm affinity estimate (log intensity, higher = more binding, comparable within an allelic series).

For CGCGGGAG, the binding signal is 9.47 upbm affinity estimate (log intensity, higher = more binding, comparable within an allelic series) in [1]; 9.59 upbm affinity estimate (log intensity, higher = more binding, comparable within an allelic series) in assay [2]; 9.38 upbm affinity estimate (log intensity, higher = more binding, comparable within an allelic series) in assay [4]; 9.43 upbm affinity estimate (log intensity, higher = more binding, comparable within an allelic series) in assay [3]; 9.23 upbm affinity estimate (log intensity, higher = more binding, comparable within an allelic series) in assay [5]; 9.64 upbm affinity estimate (log intensity, higher = more binding, comparable within an allelic series) in [6]. For the same sequence, the binding signal in assay [7] was 9.25 upbm affinity estimate (log intensity, higher = more binding, comparable within an allelic series).

CTGTTATA: the binding signal in assay [1] is 11.5 upbm affinity estimate (log intensity, higher = more binding, comparable within an allelic series); in [2], 11.5 upbm affinity estimate (log intensity, higher = more binding, comparable within an allelic series); in assay [3] it was 11.5 upbm affinity estimate (log intensity, higher = more binding, comparable within an allelic series).

With CACAATTA, the binding signal in assay [1] was 11.7 upbm affinity estimate (log intensity, higher = more binding, comparable within an allelic series); in assay [2], 11.7 upbm affinity estimate (log intensity, higher = more binding, comparable within an allelic series); in [4], 12.1 upbm affinity estimate (log intensity, higher = more binding, comparable within an allelic series); in assay [3] it was 11.7 upbm affinity estimate (log intensity, higher = more binding, comparable within an allelic series); in assay [5], 13.4 upbm affinity estimate (log intensity, higher = more binding, comparable within an allelic series); in assay [7] it was 13 upbm affinity estimate (log intensity, higher = more binding, comparable within an allelic series).

In the case of CTTATAAA, the binding signal in [1] is 11.3 upbm affinity estimate (log intensity, higher = more binding, comparable within an allelic series); in assay [2], 11.2 upbm affinity estimate (log intensity, higher = more binding, comparable within an allelic series); in [8], 10.7 upbm affinity estimate (log intensity, higher = more binding, comparable within an allelic series); in assay [3] it was 11.2 upbm affinity estimate (log intensity, higher = more binding, comparable within an allelic series); in assay [9], 11.8 upbm affinity estimate (log intensity, higher = more binding, comparable within an allelic series); in assay [10] it was 11.5 upbm affinity estimate (log intensity, higher = more binding, comparable within an allelic series).

As to GGAGAACC, the binding signal in assay [1] is 9.48 upbm affinity estimate (log intensity, higher = more binding, comparable within an allelic series); in assay [2], 9.62 upbm affinity estimate (log intensity, higher = more binding, comparable within an allelic series); in assay [8], 9.57 upbm affinity estimate (log intensity, higher = more binding, comparable within an allelic series); in assay [3], 9.52 upbm affinity estimate (log intensity, higher = more binding, comparable within an allelic series); in assay [9] it was 9.46 upbm affinity estimate (log intensity, higher = more binding, comparable within an allelic series); in assay [10], 9.73 upbm affinity estimate (log intensity, higher = more binding, comparable within an allelic series). Also, the binding signal in assay [6] is 9.79 upbm affinity estimate (log intensity, higher = more binding, comparable within an allelic series).

For the sequence GCGTCGCC, the binding signal in [1] was 9.69 upbm affinity estimate (log intensity, higher = more binding, comparable within an allelic series); in [2], 9.74 upbm affinity estimate (log intensity, higher = more binding, comparable within an allelic series); in [4] it was 9.45 upbm affinity estimate (log intensity, higher = more binding, comparable within an allelic series); in assay [3], 9.48 upbm affinity estimate (log intensity, higher = more binding, comparable within an allelic series); in [5], 9.4 upbm affinity estimate (log intensity, higher = more binding, comparable within an allelic series); in [6], 9.77 upbm affinity estimate (log intensity, higher = more binding, comparable within an allelic series). The binding signal in [7] was 9.49 upbm affinity estimate (log intensity, higher = more binding, comparable within an allelic series).

Turning to AGATTAAA, the binding signal in assay [1] was 11.2 upbm affinity estimate (log intensity, higher = more binding, comparable within an allelic series); in assay [11], 12.7 upbm affinity estimate (log intensity, higher = more binding, comparable within an allelic series); in [2] it was 11.1 upbm affinity estimate (log intensity, higher = more binding, comparable within an allelic series); in [12] it was 12.3 upbm affinity estimate (log intensity, higher = more binding, comparable within an allelic series); in [3], 11.2 upbm affinity estimate (log intensity, higher = more binding, comparable within an allelic series); in assay [13] it was 12.5 upbm affinity estimate (log intensity, higher = more binding, comparable within an allelic series).

For the sequence CCGGGTAC, the binding signal is 9.59 upbm affinity estimate (log intensity, higher = more binding, comparable within an allelic series) in assay [1]; 9.58 upbm affinity estimate (log intensity, higher = more binding, comparable within an allelic series) in assay [14]; 9.74 upbm affinity estimate (log intensity, higher = more binding, comparable within an allelic series) in assay [2]; 6.43 upbm affinity estimate (log intensity, higher = more binding, comparable within an allelic series) in [15]; 9.61 upbm affinity estimate (log intensity, higher = more binding, comparable within an allelic series) in assay [3]; 6.2 upbm affinity estimate (log intensity, higher = more binding, comparable within an allelic series) in assay [16]. Also, the binding signal in assay [6] was 9.63 upbm affinity estimate (log intensity, higher = more binding, comparable within an allelic series); in [17], 6.38 upbm affinity estimate (log intensity, higher = more binding, comparable within an allelic series).

For ATAGTCAA, the binding signal was 10.7 upbm affinity estimate (log intensity, higher = more binding, comparable within an allelic series) in assay [1]; 10.7 upbm affinity estimate (log intensity, higher = more binding, comparable within an allelic series) in assay [2]; 10.8 upbm affinity estimate (log intensity, higher = more binding, comparable within an allelic series) in assay [3].

In the case of CGGGCCAG, the binding signal in assay [1] was 9.64 upbm affinity estimate (log intensity, higher = more binding, comparable within an allelic series); in assay [2] it was 9.85 upbm affinity estimate (log intensity, higher = more binding, comparable within an allelic series); in assay [4], 9.53 upbm affinity estimate (log intensity, higher = more binding, comparable within an allelic series); in assay [3], 9.73 upbm affinity estimate (log intensity, higher = more binding, comparable within an allelic series); in assay [5], 9.56 upbm affinity estimate (log intensity, higher = more binding, comparable within an allelic series); in [6] it was 9.77 upbm affinity estimate (log intensity, higher = more binding, comparable within an allelic series). Further, the binding signal in [7] was 9.66 upbm affinity estimate (log intensity, higher = more binding, comparable within an allelic series).
